{
  "source": "PubChem BioAssay (Tox21)",
  "note": "Inconclusive results are not listed. Activity calls are given as the source filed them. Calls come from the whole dose curve; as a rule, active = well fitted cell-killing curve with a large enough effect in the repeat runs; inconclusive = weak or mixed curves, or effect the other way; inactive = flat fitted curve, though single readings scatter.",
  "data": [
    {"experiment": "qHTS assay to identify small molecule agonists of the TGF-beta/Smad signaling pathway - cell viability counter screen (AID 1346829); note: top concentration of the series differs between compounds; nearly all actives have a fitted effect of over 45% in size", "conditions": "SBE-bla HEK293T viability, CellTiter-Glo luminescence, 5 h; series mostly up to 76.8 µM", "from_the_text": "National Center for Advancing Translational Sciences [NCATS]\nNIH Chemical Genomics Center [NCGC]\nU.S. Environmental Protection Agency [EPA]\nNational Institutes of Environmental Health Sciences [NIEHS]\nNational Toxicology Program [NTP]\nU.S. Food and Drug Administration [FDA]\nTransforming growth factor beta (TGF-beta) superfamily consists of a large number of structurally related dimeric proteins that act as hormones or local mediators in regulating a wide range of biological functions. This superfamily includes TGF-betas themselves, the bone morphogenetic proteins (BMPs) and the activins. These ligands induce oligomerization of serine/threonine receptor kinases and phosphorylate the cytoplasmic signaling molecules of Smad protein family. CellSensor SBE-bla HEK 293T cell line (Life Technologies, Carlsbad, CA), responsive to TGF-beta was used to screen Tox21 10K compound library for identification of agonists/antagonists of the Smad signaling pathway. This cell line contains a beta-lactamase reporter gene under control of the Smad binding element (SBE) stably integrated into HEK 293T cells. Also cytotoxicity of the compounds was tested in parallel by measuring the cell viability using CellTiter-Glo assay system in the same wells.\nTox21 Assay Protocol Summary:\nSBE-bla HEK 293T cells were dispensed at 4,000/well in 6 uL of assay medium into black wall/clear-bottom 1536-well plates using a Multidrop Combi (ThermoFisher Scientific, Waltham, MA) dispenser. After the assay plates were incubated at 37 C and 5% CO2 for an overnight, 23 nL of compounds dissolved in DMSO, positive controls or DMSO only was transferred to the assay plate by a Pintool station (Kalypsys, San Diego, CA). The assay plates were incubated at 37 C and 5% CO2 for 5 hr. One uL of LiveBLAzer B/G FRET substrate (Life Technologies) was added using a Flying Reagent Dispenser (FRD, Aurora Discovery, San Diego, CA) and the plates were incubated at room temperature for 2 hr. Fluorescence intensity (405 nm excitation, 460 nm and 530 nm emissions) was measured using an Envision plate reader (PerkinElmer, Shelton, CT). For cytotoxicity read, 4 uL of CellTiter-Glo reagent (Promega Corporation, Madison, WI) was added to each well of the assay plates using FRD. After 30min incubation at room temperature, the luminescence intensity was measured using ViewLux plate reader (PerkinElmer).", "values": [
      {"smiles": "Cc1cccc([N+](=O)[O-])c1", "outcome": "inactive"},
      {"smiles": "O=c1[nH]c2ccccc2c(=O)o1", "outcome": "inactive"},
      {"smiles": "Nc1ccc(Cc2ccc(N)cc2)cc1", "outcome": "inactive"},
      {"smiles": "CC(C)(C)C(O)(CCc1ccc(Cl)cc1)Cn1cncn1", "note": "(stereo not given)", "outcome": "inactive"},
      {"smiles": "CC(C)N1C(=O)c2ccccc2NS1(=O)=O", "outcome": "inactive"},
      {"smiles": "CN(C)N=O", "outcome": "inactive"},
      {"smiles": "CCCCN(CC)C(=O)SCCC", "outcome": "inactive"},
      {"smiles": "CN(C)[C@@H]1C(=O)C(C(N)=O)=C(O)[C@@]2(O)C(=O)C3=C(O)c4c(O)cccc4[C@@](C)(O)[C@H]3C[C@@H]12", "outcome": "inactive"},
      {"smiles": "COC(=O)NS(=O)(=O)c1ccc(N)cc1", "outcome": "inactive"},
      {"smiles": "O=S(=O)(c1ccc(Cl)cc1)c1cc(Cl)c(Cl)cc1Cl", "outcome": "inactive"},
      {"smiles": "CC(C#N)CCC#N", "note": "(stereo not given)", "outcome": "inactive"},
      {"smiles": "CC(C)C1(C)N=C(c2nc3ccccc3cc2C(=O)O)NC1=O", "note": "(stereo not given)", "outcome": "inactive"},
      {"smiles": "CCCCN(CCCC)SN(C)C(=O)Oc1cccc2c1OC(C)(C)C2", "outcome": "inactive"},
      {"smiles": "[N-]=[N+]=[N-]", "outcome": "inactive"},
      {"smiles": "c1ccc2c(c1)oc1ccccc12", "outcome": "inactive"},
      {"smiles": "CCCCCCCCCCCC#N", "outcome": "inactive"},
      {"smiles": "ClCc1cccnc1", "outcome": "inactive"},
      {"smiles": "CCCCCOC(=O)c1ccccc1C(=O)OCCCCC", "outcome": "inactive"},
      {"smiles": "CCN(CC)c1ccccc1", "outcome": "inactive"},
      {"smiles": "Nc1ccc(Br)cc1", "outcome": "inactive"},
      {"smiles": "CCOP(OCC)OCC", "outcome": "inactive"},
      {"smiles": "C=CCO", "outcome": "inactive"},
      {"smiles": "CCCC1COC(Cn2cncn2)(c2ccc(Cl)cc2Cl)O1", "note": "(stereo not given)", "outcome": "inactive"},
      {"smiles": "Nc1c(Cl)c(Cl)nc(C(=O)O)c1Cl", "outcome": "inactive"},
      {"smiles": "ClCCBr", "outcome": "inactive"},
      {"smiles": "c1ccc(OP(Oc2ccccc2)Oc2ccccc2)cc1", "outcome": "inactive"},
      {"smiles": "O=Cc1cccc(Oc2ccccc2)c1", "outcome": "inactive"},
      {"smiles": "CC(Oc1ccc(Cl)cc1Cl)C(=O)O", "note": "(stereo not given)", "outcome": "inactive"},
      {"smiles": "CN1C(=O)CN=C(c2ccccc2)c2cc(Cl)ccc21", "outcome": "inactive"},
      {"smiles": "O=C(O)c1ccccn1", "outcome": "inactive"},
      {"smiles": "CC(C)=C[C@@H]1[C@@H](C(=O)OCc2coc(Cc3ccccc3)c2)C1(C)C", "outcome": "inactive"},
      {"smiles": "O=c1n(Cl)c(=O)n(Cl)c(=O)n1Cl", "outcome": "inactive"},
      {"smiles": "C[C@]12CC[C@H]3[C@@H](CC[C@@]45O[C@@H]4C(O)=C(C#N)C[C@]35C)[C@@H]1CC[C@@H]2O", "outcome": "inactive"},
      {"smiles": "COP(N)(=O)SC", "note": "(stereo not given)", "outcome": "inactive"},
      {"smiles": "CN(C)CCO", "outcome": "inactive"},
      {"smiles": "NCC(O)c1ccc(O)cc1", "note": "(stereo not given)", "outcome": "inactive"},
      {"smiles": "CC(NC(C)(C)C)C(=O)c1cccc(Cl)c1", "note": "(stereo not given)", "outcome": "inactive"},
      {"smiles": "CCC[N+](=O)[O-]", "outcome": "inactive"},
      {"smiles": "Cn1cc(-c2ccccc2)c(=O)c(-c2cccc(C(F)(F)F)c2)c1", "outcome": "inactive"},
      {"smiles": "Clc1cccc(Cl)c1Cl", "outcome": "inactive"}
    ]}
  ]
}
